Molecules are shown by their SMILES. Active and inactive are the calls of the source.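 How the source made its calls: active means cell killing with a fitted half-maximal concentration no more than twice the top valid dose used; inconclusive means flat curve with a moderate signal drop, or poor fit; inactive means the rest.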

The assay in a line: loss of HepG2 viability via ATP – cell-based, plate reader, dry powder, set 7, cytotoxicity control, dose response (AID 743313). The conditions noted are these: ATP luminescence (CellTiter-Glo), 72 h; series mostly up to 26 µM; activity change, negative = cytotoxicity: at the top concentration.
For the compound `Cc1cccc(OCCn2c(=S)[nH]c3cc(F)ccc32)c1`, the outcome was inactive. Regarding `Cc1ccc(C(C)C)c(OCCn2c(=S)[nH]c3cccc(Cl)c32)c1`, the “activity change, negative = cytotoxicity” value is -14.8% (inactive). `Cc1ccc(C(C)C)c(OCCn2c(=S)[nH]c3cccc(F)c32)c1`: the “activity change, negative = cytotoxicity” value is -19.6% (inactive). The same measure, in the same setting: the same measure for `Cc1ccc(OCCn2c(=S)[nH]c3ccccc32)c(C)c1`: -11.8% (inactive).

Consider `Cc1cccc(OCCn2c(=S)[nH]c3ccc(C(F)(F)F)cc32)c1`, for which the “activity change, negative = cytotoxicity” value is -9.92% (inactive). Same read-out and setting: for `Cc1ccc(OCCn2cnc3ccccc32)cc1` the value was -8.55% (inactive).

Take `Cc1ccc2c(c1)[nH]c(=S)n2CCOc1ccccc1`: the result was inactive.

As to `Cc1ccccc1OCCn1c(=S)[nH]c2ccccc21`, the “activity change, negative = cytotoxicity” value is -15.7% (inactive).

For `CC(C)(C)c1ccc(OCCn2cnc3ccccc32)cc1`, the “activity change, negative = cytotoxicity” value is -14.3% (inactive).

Take `Cc1ccc(OCCn2c(C)nc3ccccc32)cc1`: the “activity change, negative = cytotoxicity” value was -16.1% (inactive). Turning to `S=c1[nH]c2ccccc2n1CCOc1ccccc1Cl`, the “activity change, negative = cytotoxicity” value was -11.6% (inactive). In the case of `S=c1[nH]c2cccc(Cl)c2n1CCOc1ccccc1`, the outcome was inactive. Same read-out and setting: the same measure for `Fc1ccc2c(c1)[nH]c(=S)n2CCOc1ccccc1`: “inactive”. As for `Cc1ccc(C(C)C)c(OCCn2c(=S)[nH]c3ccc(F)cc32)c1`, the “activity change, negative = cytotoxicity” value is -15.2% (inactive). On to `c1ccc(OCCn2cnc3ccccc32)cc1`, for which the “activity change, negative = cytotoxicity” value is -12.9% (inactive). `Cc1ccc(OCCn2c(SCCO)nc3ccccc32)c(C(C)C)c1`: the “activity change, negative = cytotoxicity” value is -26.3% (inactive). In the case of `Cc1cccc(OCCn2c(=S)[nH]c3ccccc32)c1C`, the “activity change, negative = cytotoxicity” value is -6.93% (inactive).

As to `Cc1ccc(C)c(OCCn2c(=S)[nH]c3ccccc32)c1`, the “activity change, negative = cytotoxicity” value was -18.1% (inactive). On the same count and under the same terms, for `S=c1[nH]c2cc(Cl)ccc2n1CCOc1ccccc1` the value was -11.3% (inactive); for `CSc1nc2ccccc2n1CCOc1cc(C)ccc1C(C)C`, -10.2% (inactive). Regarding `Cc1cccc(OCCn2c(=S)[nH]c3c(F)cccc32)c1`, the call was inactive. Regarding `Cc1cccc2[nH]c(=S)n(CCOc3ccccc3)c12`, the “activity change, negative = cytotoxicity” value is -4.27% (inactive). The same measure, in the same setting: for `Cc1ccc(C(C)C)c(OCCn2c(=S)[nH]c3cc(F)ccc32)c1` the value was -22.7% (inactive); for `CC(C)(C)c1ccc(OCCn2c(=S)[nH]c3ccccc32)cc1`, -18.1% (inactive).

Turning to `Cc1cccc(OCCn2c(=S)[nH]c3ccccc32)c1`, the “activity change, negative = cytotoxicity” value was -3.15% (inactive). For the compound `Cc1ccc(OCCn2c(=S)[nH]c3ccccc32)c(C(C)C)c1`, the compound was classed as inactive.

Source of the values: PubChem BioAssay AID743313 (Broad Institute, 2014).
